In ChEMBL document CHEMBL1157539, “Thousands of chemical starting points for antimalarial lead identification” (Nature, 2010) one finds Inhibition data, which are given here for 40 molecules.

As a reminder, the Inhibition is the drop in the measured response relative to a control, in per cent.

The structures appear in SMILES notation.

The subject of this test is HepG2. Nature of the test: GSK_TCMDC: Percent inhibition of human HepG2 cell line. Test compounds present at 10uM. It is filed as functional.
Molecule `CCc1nc(N)nc(N)c1-c1ccc(C(C)(C)C)cc1` gave an Inhibition of 27%.
As to `CCCc1cc(NC2CCN(C)CC2)nc(Nc2cccc(OC)c2)n1`, the Inhibition was 31%.
Molecule `CCNc1cc(C(=O)N[C@@H](Cc2ccccc2)[C@H](O)CNCCCc2ccc(OC)cc2)cc(N2CCCC2=O)c1.O=C(O)C(F)(F)F` came in with an Inhibition of 4%.
`COCCNCc1cccc(-c2cc3nccc(Nc4ccc(Oc5ccccc5)cc4)c3cc2Cl)c1`: the Inhibition is recorded as 0%.
`NCC1CCCN1Cc1cccc(-c2ccc(-c3nc4cc(C(F)(F)F)ccc4[nH]3)s2)c1.O=C(O)C(F)(F)F` (stereo not given) yielded an Inhibition of 17%.
For `COc1ccc(CN(C)C(=O)CCNS(=O)(=O)c2ccc3c(c2)OCCCO3)cc1F`, the Inhibition came out at 9%.
`CC(O)C1CCCCN1C(=O)c1cccc(-c2ccc(-c3nc4cc(C(F)(F)F)ccc4[nH]3)cc2)c1` (stereo not given): the Inhibition was found to be 33%.
With `Cc1cccc2nc(-c3cccc(-c4ccc(NC(=O)C(C)CN(C)C)cc4)c3)[nH]c12` (stereo not given) the figure was 29%; with `CCCCCCNC(=O)C1Cc2c([nH]c3cc(Cl)ccc23)C2(CCN(Cc3ccccc3)CC2)N1` (stereo not given), 21%.
For the molecule `CN1CCCC(CN2CCN(Cc3ccc(-c4ccc(-c5nc6ccccc6[nH]5)cc4)cc3)CC2)C1.O=C(O)C(F)(F)F` (stereo not given), the Inhibition came out at 69%.
The same measure for `CCCNS(=O)(=O)c1ccc(NC(=O)C(C)Oc2ccc([N+](=O)[O-])cc2)cc1` (stereo not given): 3%; for `CCCCCN(C(=O)Nc1cc(C(F)(F)F)cc(C(F)(F)F)c1)C(C)c1nc2ccccc2c(=O)n1CC` (stereo not given): 0%.
The molecule `Cn1cncc1C(=O)Nc1cccc(-c2ccc(-c3nc4cc(F)ccc4[nH]3)s2)c1` had an Inhibition of 0%.
With `CCCCCCn1c(Sc2ccc(C#N)c([N+](=O)[O-])c2)nnc1-c1cc(OC)cc(OC)c1` the figure was 35%; with `Cc1nn(-c2ccc(Cl)cc2)c2[nH]c(CN3CCN(c4cccc(Cl)c4)CC3)cc(=O)c12`, 0%; with `CC(=Nc1ccc(Cl)c(Cl)c1)N(C)C.Cl`, 0%.
Turning to `Cc1cc(Nc2ccc(Cl)c(Cl)c2)n2nc(C)nc2n1`, the Inhibition worked out at 6%.
With `OC(CNCc1ccccc1Oc1ccccc1)c1cccc(C(F)(F)F)c1` (stereo not given) the figure was 0%; with `CC(=O)NC(c1cccs1)c1cc(Cl)c2cccnc2c1O` (stereo not given), 65%.
Regarding `COc1ccc(CNCc2ccccc2)cc1-c1ccc(S(=O)(=O)NCCN2CCCC2)c(F)c1.O=C(O)C(F)(F)F`, the Inhibition is recorded as 29%.
`CN(C)CCNCc1ccc(-c2ccc3c(Nc4ccc(Oc5ccccc5)cc4)ccnc3c2)o1`: the Inhibition is 19%.
`COCCN1CCN(Cc2ccc(-c3cccc(-c4nc5ccccc5[nH]4)c3)cc2)CC1.O=C(O)C(F)(F)F` yielded an Inhibition of 32%.
The molecule `Cc1ccc(NC(=O)c2ccc(CN3CCCN(Cc4cccc(O)c4)CC3)cc2)cc1F.O=C(O)C(F)(F)F` registered an Inhibition of 48%.
In the case of `CC(C)n1ncc2c3c(N)nc(N)nc3ccc21`, the Inhibition was 64%.
`Cl.O=C(Nc1cccc(C2=NCCCN2)c1)Nc1cccc(C2=NCCCN2)c1` gave an Inhibition of 5%.
Molecule `COC(=O)C1(NC(=O)c2ccc(-n3nc(C)c(-c4ccccc4)c3N)cc2)CCCC1` yielded an Inhibition of 9%.
Regarding `CC(C)CNCc1ccc(-c2cccc(CN(CCN(C)C)C(=O)NCCc3ccccc3)c2)cc1.O=C(O)C(F)(F)F`, the Inhibition is on record as 33%.
In the case of `O=C(NCCN1CCCCC1)c1ccc(CNC(=O)c2ccc(O)c(-c3ccc(Cl)c(Cl)c3)c2)cc1`, the Inhibition was determined as 3%.
In the case of `Fc1ccc2[nH]c(-c3cccc(-c4cccc(CNCCc5ccncc5)c4)c3)nc2c1.O=C(O)C(F)(F)F`, the Inhibition came to 22%.
With `CC(C)(C)c1cc(C(=O)N2CCN(c3ccc(C(F)(F)F)cn3)CC2)n(Cc2ccc(F)cc2)n1` the figure was 4%.
Take `CC1(C(=O)Nc2ccc([N+](=O)[O-])cc2O)CC2c3ccccc3C1c1ccccc12` (stereo not given): the Inhibition is given as 37%.
`COc1ccc(CC(Cc2ccc(OC)cc2)NCC(O)c2cccc(Cl)c2)cc1` (stereo not given) displayed an Inhibition of 11%.
`FC(F)(F)c1cccc(CCNc2nccc(NCc3ccc(Cl)cc3Cl)n2)c1`: the Inhibition worked out at 8%.
In turn, `COc1ccc(-n2cc(CNCCCn3ccnc3)c(-c3cccc(F)c3)n2)cc1` registered an Inhibition of 21%.
As to `COc1cc2c(cc1OC)CN(CCc1ccc(NC(=O)c3cc4cc(OC(F)(F)F)ccc4[nH]3)cc1)CC2`, the Inhibition amounted to 36%.
With `CN(C)CCOc1ccc(-c2cc(-c3ccc(Cl)c(O)c3)c(-c3ccncc3)[nH]2)cc1.Cl` the figure was 54%.
`COc1cc(NC(=O)/C=C/c2cccc3cc[nH]c23)ccc1OCCN(C(C)C)C(C)C.Cl` came in with an Inhibition of 11%.
On to `O=C(Nc1cccc(CN2CCN(Cc3cccc(O)c3)CC2)c1)c1ccc(Cl)c(Cl)c1.O=C(O)C(F)(F)F`, for which the Inhibition was determined as 28%.
With `O=C(Nc1cccc(N2CCC(NCc3cccnc3)CC2)c1)c1cccc(C(F)(F)F)c1` the figure was 26%; with `O=C(Nc1cccc(CN2CCCN(Cc3ccc(O)cc3)CC2)c1)c1ccc(Cl)c(Cl)c1.O=C(O)C(F)(F)F`, 22%.
